Results on 100 compounds are retold here after PubChem BioAssay AID504834 (National Center for Advancing Translational Sciences (NCATS), 2011).

The whole screen tested about 320,000 compounds, of which about 22,000 (6.9%) were called active. Another 27% or so got no clear call; they are omitted. The call rests on the fitted dose curve; in most records, active means well fitted inhibition curve with a large enough effect; inconclusive means small, poorly fitted or top-dose-only effect, or another doubt; inactive means no such curve, though single readings can be large or run the other way. Shown is part of a subset that was picked to be rich in actives. Where a call stands in place of a potency, no number is given.
Potency means the concentration at half of the fitted maximal effect.

This experiment is described as follows: Primary qHTS for delayed death inhibitors of the malarial parasite plastid, 96 hour incubation. Conditions: P. falciparum luciferase reporter growth; series mostly up to 28.7 µM. An excerpt:
The goal of this screen is to discover new antimalarial compounds that act by inhibiting the development of the apicoplast in the malarial parasite Plasmodium falciparum. The biochemical processes that make this organelle essential for erythrocytic stage parasites are not well understood. However, antibiotics such as azithromycin and tetracycline, which target the apicoplast translational machinery, have a potent antimalarial effect.
We have developed a cell-based assay that measures parasite growth based on the expression of an integrated copy of a firefly luciferase reporter. To detect small molecules that cause this "delayed death" phenotype, erythrocytes infected with the luciferase-expressing parasites were incubated with compounds for either one or two generations, corresponding to 48 and 96 hours, respectively. Compounds that inhibit parasite growth in the second generation, but not the first, should be enriched in antimalarials that target the apicoplast. Growth inhibition is detected by a decrease in luciferase activity.
Assay Provider: David Fidock and Eric Ekland, Columbia University
Keywords: NIH Roadmap, MLPCN, MLI, MLSMR, qHTS, NCGC, qHTS, malaria, luciferase, viability
Four microliters of infected erythrocytes (2% hematocrit, 0.05% parasitemia final concentration) in culture medium were dispensed and the plates incubated for 96 hours at 37 C in 5% CO2. Two microliters of luciferase detection reagent was added and luminescence was detected by a ViewLux (PerkinElmer) reader.
Consider `CCCCCC1CC(COc2ccccc2)OC1=O` (stereo not given), for which the Potency result was “inactive”.
For the compound `CC(C)(CNC(=O)c1ccc(Cl)c(S(=O)(=O)N2CCc3ccccc3C2)c1)N1CCOCC1`, the Potency is 7.38 µM (active).
Regarding `COc1ccc(C)cc1S(=O)(=O)N(CC(=O)Nc1cccc([N+](=O)[O-])c1)c1ccc(C)cc1`, the Potency is 11.7 µM (active).
As for `O=S(=O)(c1cccs1)N1CCN(CCOc2ccccc2)CC1`, the Potency entry is “inactive”.
For the compound `O=C(Nc1ccccc1N1CCOCC1)c1csc2c1CCCC2`, the Potency was 10.4 µM (active).
As for `CCOc1ccc(S(=O)(=O)NCCSc2ccccc2)cc1`, the entry is “inactive”.
As for `COc1ccccc1NC(=O)COC(=O)COc1ccccc1F`, the entry is “inactive”; as for `CC(C)CN(C(=O)c1cccc(S(=O)(=O)N2CCCCC2)c1)C1CCS(=O)(=O)C1` (stereo not given), “inactive”; as for `COc1ccc([N+](=O)[O-])cc1NCC(=O)c1ccc(C)cc1`, “inactive”.
Regarding `O=C(Nc1ccc(-n2cccn2)cc1)C1CCN(Cc2ccsc2)CC1`, the Potency entry is “inactive”.
With `C=CCNc1ncnc2ccc(Br)cc12`, the Potency entry was “inactive”.
`COc1cc(OC)cc(-c2c(-c3ccc(F)cc3)c3cc(-c4ccc5cc[nH]c5c4)ccc3n2C)c1`: the Potency is 5.22 µM (active).
On to `CCN(C(=O)CSc1nc(N)cc(=O)[nH]1)C1CCS(=O)(=O)C1` (stereo not given), for which the Potency entry was “inactive”.
As for `CC(NC(=O)C(=O)Nc1nccs1)c1ccccc1` (stereo not given), the entry is “inactive”.
For the compound `CCc1ccc(C(=O)N2CCN(S(=O)(=O)c3sc(C(=O)O)c(C)c3C(=O)O)CC2)cc1`, the Potency result was “inactive”.
For the compound `CC(NC(=O)c1ccccc1F)c1cccc2ccccc12` (stereo not given), the Potency entry was “inactive”.
Turning to `Cc1cc(C)c2c(-c3ccc(F)cc3)c(C#N)c(=O)n(C)c2n1`, the Potency entry was “inactive”.
As for `COc1ccc(S(=O)(=O)N2CCOCC2)cc1C(=O)Nc1nc2ccccc2s1`, the entry is “inactive”.
Then `CCc1ccc(OCC(=O)NCC(c2ccc(Cl)cc2)N2CCCCC2)cc1` (stereo not given), with “inactive”.
As for `CN(C)/N=C/c1cn(-c2ccccc2)nc1-c1cccnc1`, the Potency result was “inactive”.
As for `Cc1ccc(S(=O)(=O)N2CCC(C(=O)N[C@@H](C)C(=O)NCc3ccco3)CC2)cc1`, the entry is “inactive”; as for `CC(=O)Nc1cccc(C(=O)OCC(=O)NCc2cc(C)c(O)c(C)c2)c1`, “inactive”.
Take `Cc1ccc(S(=O)(=O)N(CC(=O)Nc2cccc([N+](=O)[O-])c2)Cc2ccc(Cl)cc2)cc1`: the Potency entry is “inactive”.
As to `CN(CC(=O)NC(=O)Nc1ccccc1F)Cc1ccccc1`, the Potency entry is “inactive”.
As for `C/C(=N\Nc1nncc2ccccc12)c1ccc(Cl)c([N+](=O)[O-])c1`, the Potency entry is “inactive”.
Take `CSc1ccc(-c2c(C#N)c(N)nc3c2c(C)nn3-c2ccccc2)cc1`: the Potency is 2.08 µM (active).
As for `COCC1CCN(C(=O)c2ccc3oc(Cc4ccccc4)nc3c2)C1` (stereo not given), the entry is “inactive”; as for `CC(C(=O)N1CCN(c2ccccc2F)CC1)c1ccc([N+](=O)[O-])cc1` (stereo not given), 9.28 µM (active).
As for `CC(=O)c1c(C)[nH]c(C(=O)OCC(=O)Nc2c(C)n(C)n(-c3ccccc3)c2=O)c1C`, the entry is “inactive”; as for `CCOc1ccc(C(=O)Nc2cccc(SC)c2)cc1`, “inactive”.
For `CCC(=O)NCc1cc(-c2nn(C)c(=O)c3ccccc23)ccc1OC`, the Potency entry was “inactive”.
In the case of `COCCNC(=O)COc1ccccc1C`, the Potency result was “inactive”.
Then `C=CCSc1nnc(NC(=O)c2ccc(NC(C)=O)cc2)s1`, with “inactive”; and `O=C(Nc1ccc2c(c1)CCC2)c1cccc(S(=O)(=O)Nc2ccccc2Cl)c1`, with “inactive”; and `CC1(C)Cc2cccc(OCC(=O)N3CCN(c4ccc([N+](=O)[O-])cc4)CC3)c2O1`, with 5.22 µM (active).
As for `CC(=O)N1CCC(N(C(=O)Nc2ccc(Cl)cc2)C(C)C)CC1`, the entry is “inactive”; as for `O=C1COc2ccc(S(=O)(=O)Nc3ccc(OC(F)(F)F)cc3)cc2N1`, “inactive”.
As for `Cc1no[n+]([O-])c1COc1ccccc1/C=C1\NC(=S)NC1=O`, the Potency is 10.4 µM (active).
Consider `CCN1CCN(C(=O)N[C@@H](C(=O)N[C@@H]2C(=O)N3C(C(=O)O)=C(CSc4nnnn4C)CS[C@H]23)c2ccc(O)cc2)C(=O)C1=O`, for which the Potency result is “inactive”.
Then `O=C1c2oc3ccc(Br)cc3c(=O)c2C(c2cccc(F)c2)N1CCO` (stereo not given), with “inactive”.
`Cc1ccc2nc(-c3cccc(Br)c3)cc(C(=O)Nn3cnnc3)c2c1`: the Potency entry was “inactive”.
As for `O=C(/C=C/c1ccc(F)cc1)NC(=S)NNC(=O)c1cccnc1`, the entry is “inactive”.
Take `COc1cc(C)cc(CN2CCC(Cc3ccccc3)CC2)c1O`: the Potency is 1.17 µM (active).
For `Cc1ccc(C2SCC(=O)N2c2ccccc2)cc1` (stereo not given), the Potency entry is “inactive”.
For `COc1cc(OC)cc(-c2nc3nc(C)c(CCC(=O)NCc4ccco4)c(C)n3n2)c1`, the Potency entry is “inactive”.
Then `Cc1ccc(C)c(S(=O)(=O)N2CCN(C(=O)Nc3ccccc3)CC2)c1`, with “inactive”.
Turning to `Cc1ccc(COC(=O)CN2C(=O)NC3(CCCC3)C2=O)cc1`, the Potency entry is “inactive”.
As for `COCCNC(=O)NC(=O)COC(=O)C1(c2ccc(Cl)cc2)CC1`, the entry is “inactive”; as for `COc1cc(C(=O)N2CCN(C)CC2)cc(OC)c1OC`, “inactive”.
As for `COc1ccc(Cc2nnc(SCC(=O)Nc3ccc(C)c(Cl)c3)[nH]c2=O)cc1`, the entry is “inactive”.
As for `CCOc1ncccc1C(=O)NCCc1ccc(OC)cc1`, the entry is “inactive”; as for `COC(=O)c1cc(NC(=O)c2cccnc2)ccc1N1CCOCC1`, “inactive”.
Turning to `CC(C)(C)C1CCc2c(sc3nc(SCC(N)=O)nc(N)c23)C1` (stereo not given), the Potency is 9.28 µM (active).
Take `O=C(Cc1cccc2ccccc12)NNC(=O)Nc1ccc(Cl)cc1`: the Potency entry is “inactive”.
Consider `COc1cc(C(=O)OCC(=O)NC(C)CCc2ccccc2)cc(OC)c1OC` (stereo not given), for which the Potency entry was “inactive”.
Turning to `COc1ccc(Cl)cc1NS(=O)(=O)c1cccc(C(=O)NC2CCC(O)CC2)c1` (stereo not given), the Potency entry is “inactive”.
With `CCOCCCNC(=S)Nc1ccc2nc(N3CCN(CC)CC3)cc(C)c2c1`, the Potency entry is “inactive”.
As for `Cc1c(C(=O)N(C)CCc2cnn(C)c2)oc2c(F)cccc12`, the entry is “inactive”.
As to `CCOC(=O)N1CCN(C(=O)c2ccc3c(=O)n(CCc4ccc(OC)c(OC)c4)c(=O)[nH]c3c2)CC1`, the Potency was 2.62 µM (active).
Then `Cc1ccsc1-c1cc(C(=O)O)c2c(ccc3ccccc32)n1`, with “inactive”; and `CC(=O)c1cccc(NC(=O)c2cc(C)nn2-c2ccccc2)c1`, with “inactive”; and `COCCOC(=O)C1=C(C)NC(=O)NC1c1ccc(Cl)cc1` (stereo not given), with “inactive”.
Then `CC(C)c1ccc(S(=O)(=O)N2CCC3(CC2)OCCO3)cc1`, with “inactive”; and `CCC1CCCCN1C(=O)CSc1nc2c(c(=O)n1C)SC(C)C2` (stereo not given), with 1.47 µM (active).
Then `COc1ccccc1CNS(=O)(=O)c1c(C)[nH]c(C)c1C(=O)N1CCCCC1`, with “inactive”; and `Cc1c(NC(=O)C(C)Oc2cccc(Cl)c2)c(=O)n(-c2ccccc2)n1C` (stereo not given), with “inactive”; and `CCCN1C2CCCC1CC(NC(=O)NC13CC4CC(CC(C4)C1)C3)C2` (stereo not given), with “inactive”.
For the compound `CCCSc1nc2c(c(=O)n(C)c(=O)n2C)n1Cc1ccc(C)cc1`, the Potency was 13.1 µM (active).
As for `COc1cc(C(=O)N[C@@H](C)C(=O)NCc2ccco2)cc(OC)c1OC`, the entry is “inactive”.
Turning to `CCN1CCN(c2nc3c(c(=O)[nH]2)CCC3)CC1`, the Potency entry was “inactive”.
As for `Cc1cc2c(cc1C)N(C(=O)CN1C(=O)c3ccccc3C1=O)C(C)(C)c1ssc(=S)c1-2`, the figure is 8.28 µM (active); as for `COc1ccc(CCNC(=O)c2cnc(Cl)c(Cl)c2)cc1`, “inactive”; as for `CC1CN(S(=O)(=O)c2cccc(C(F)(F)F)c2)CN1C(=O)N1CCOCC1` (stereo not given), “inactive”.
As for `O=C(COC(=O)c1cccc(Cl)c1)NC1CCCCCCC1`, the entry is “inactive”.
As for `CN1CCN(c2ccc(CNS(=O)(=O)c3cccc(F)c3)cc2)CC1`, the entry is “inactive”; as for `Cc1ccc(C(=O)Nc2ccc3c(c2)OCO3)cc1S(=O)(=O)N1CCCCC1`, “inactive”.
As for `O=C(Nc1ccccc1N1CCOCC1)c1ccc(OCc2cscn2)cc1`, the Potency entry is “inactive”.
As for `Nc1nc(SCC(=O)NCCN2CCOCC2)nc2sc3c(c12)CCC3`, the figure is 13.1 µM (active); as for `Cc1[nH]n(C(N)=S)c(=O)c1N=Nc1ccc(Cl)cc1Cl`, “inactive”; as for `Cc1coc2c1c(C)cc1oc(=O)c(CC(=O)NCC(=O)N[C@H](C(=O)O)C(C)C)c(C)c12`, “inactive”.
In the case of `CCn1cc(/C=C(\NC(=O)c2cc(OC)c(OC)c(OC)c2)C(=O)N2CCN(C)CC2)c2ccccc21`, the Potency result is “inactive”.
Turning to `CCCCN1C(=O)/C(=C/C=C2/C=Cc3ccccc3N2CC)SC1=S`, the Potency was 0.117 µM (active).
On to `COc1ccc(OCc2cccc(C(=O)N3CCCC3)c2)cc1`, for which the Potency entry is “inactive”.
For `COc1ccc(CCNC2=CC(=O)CC(C)(C)C2)cc1`, the Potency result is “inactive”.
Regarding `CCN1CCCC1CNC(=O)c1cc2cc(OC)c(OC)cc2[nH]1` (stereo not given), the Potency entry is “inactive”.
As for `CCn1ccnc1CNC(=O)CC1C(=O)NCCN1CCCc1ccccc1` (stereo not given), the entry is “inactive”; as for `O=C(CN1CCN(Cc2ccccc2)CC1)NC(c1ccccc1)c1ccccc1`, 14.7 µM (active); as for `COc1ccc(NC(=O)CSc2nnc(Cc3ccccc3)c(=O)n2N)cc1`, “inactive”.
Regarding `O=C1c2ccccc2C(Nc2ccc3c(c2)OCCO3)N1Cc1ccco1` (stereo not given), the Potency is 4.65 µM (active).
Regarding `COc1ccc2c(C)c(CCC(=O)NC3CC3)c(=O)oc2c1C`, the Potency was 4.15 µM (active).
For the compound `COc1ccc2[nH]cc(CCN3C(=O)c4ccc(C(=O)O)cc4C3=O)c2c1`, the Potency entry was “inactive”.
For `CC(C)c1c(O)nc(SCCOc2ccc(Cl)cc2)[nH]c1=O`, the Potency result was “inactive”.
As for `Cc1ccccc1N1CCN(C2CCCN(C(=O)c3cn4c(C)cccc4n3)C2)CC1` (stereo not given), the entry is “inactive”.
On to `Cc1ccc(Nc2nc(-c3sc(NC(=O)c4ccccc4)nc3C)cs2)cc1`, for which the Potency is 13.1 µM (active).
As to `Cc1c(Br)c([N+](=O)[O-])nn1CC(=O)Nc1sc2c(c1C(=O)OC(C)C)CCC(C)C2` (stereo not given), the Potency entry was “inactive”.
As for `CN(C)C(=O)N=NC(=O)N(C)C`, the entry is “inactive”; as for `O=C(CSc1cccc[n+]1[O-])c1ccc(-c2ccccc2)cc1`, 8.28 µM (active); as for `COc1ccc(-n2c(=O)[nH]c3cc(C(=O)NCCc4ccc(OC)c(OC)c4)ccc3c2=O)c(OC)c1`, “inactive”.
Regarding `CCn1cc(C(=O)NCCO)c(=O)c2cc(F)c(N3CCN(C)CC3)cc21`, the Potency entry is “inactive”.
Then `CCOC(=O)N1CCN(Cc2nc3cc(NC(C)=O)ccc3n2C)CC1`, with “inactive”.
